Results on eight molecules are retold here after PubChem BioAssay (NCI).

The panel holds about 83,000 compounds, 20% with a hit somewhere; the sample as a whole holds those more often.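 Results are percent growth after 48 hours of single-concentration exposure. 100 means growth as in untreated cells, lower positive values show inhibition; negative values down to -100 show cell death.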 Values without a mark were called inactive. Calls of active or inactive are those of the source. The calls were made as follows: active = growth percent below 10; inactive = the rest.

Among the test systems are HCT-15 colon; HT29 colon; SNB-75 CNS; SNB-19 CNS; PC-3 prostate; SK-MEL-5 melanoma; UACC-62 melanoma; LOX IMVI melanoma; SK-MEL-28 melanoma; SK-MEL-2 melanoma; EKVX NSCLC; SN12C renal; UO-31 renal; TK-10 renal; ACHN renal; CAKI-1 renal; A498 renal; CCRF-CEM leukemia; MOLT-4 leukemia; U251 CNS.
Test in all cases: NCI-60 one-dose screen, 48 h (100 = growth as untreated, 0 = no growth, -100 = all killed)
Common to all, as to conditions: 10 µM unless noted

In the case of `CCOc1ccc(NC(=O)c2cc(OC)c(OC)c(OC)c2)cc1`, the growth was 31.8% in the assay on HCT-15 colon; 11.5% with HT29 colon; 30.5% in the assay with SNB-75 CNS; 49.6% with SNB-19 CNS; 29.9% in the assay with PC-3 prostate; 28.7% with SK-MEL-5 melanoma. For the same molecule, the growth was 35.7% with UACC-62 melanoma; 35.5% in the assay with LOX IMVI melanoma; 66.4% in the assay with SK-MEL-28 melanoma; 16.1% in the assay on SK-MEL-2 melanoma; 54.1% with EKVX NSCLC; 56% with SN12C renal. For the same molecule, the growth with UO-31 renal is 52%; in the assay with TK-10 renal, 60.3%; in the assay on ACHN renal, 55.9%; in the assay with CAKI-1 renal, 39.8%; in the assay on A498 renal, -0.366% (active); in the assay with CCRF-CEM leukemia, 27.9%. Besides, in the assay on MOLT-4 leukemia, the growth is 31.6%.

On to `Cc1ccccc1OCC(O)COc1ccccc1C`, for which the growth in the assay with HCT-15 colon was 79.1%; in the assay on HT29 colon, 103%; in the assay with SNB-75 CNS, 112%; in the assay on SNB-19 CNS, 94.9%; in the assay with U251 CNS, 86.1%; in the assay with SK-MEL-5 melanoma, 93.6%. In addition, the growth was 81.9% in the assay with UACC-62 melanoma; 97.6% with LOX IMVI melanoma; 101% in the assay with SK-MEL-28 melanoma; 102% with SK-MEL-2 melanoma; 101% with EKVX NSCLC; 83.9% in the assay on SN12C renal. Besides, the growth with UO-31 renal was 78.9%; in the assay with TK-10 renal it was 120%; with ACHN renal, 84.4%; in the assay with CAKI-1 renal, 80%; with A498 renal, 102%; in the assay on CCRF-CEM leukemia, 85.2%. Further, in the assay with MOLT-4 leukemia, the growth was 131%.

`Cc1cccc(N2CCN(C(=S)c3ccc4c(c3)OCO4)CC2)c1`: the growth with HCT-15 colon is 12.5%; with HT29 colon it was 6.38% (active); in the assay on SNB-75 CNS, -21.4% (active); in the assay on SNB-19 CNS, 47.1%; with PC-3 prostate, 19.5%; in the assay on SK-MEL-5 melanoma, 6.14% (active). In addition, the growth in the assay on UACC-62 melanoma is 29.1%; in the assay with LOX IMVI melanoma, 32.8%; in the assay with SK-MEL-28 melanoma, 54%; with SK-MEL-2 melanoma, 9.2% (active); in the assay on EKVX NSCLC, 47.1%; with SN12C renal, 40%. Moreover, the growth in the assay on UO-31 renal is 25.6%; in the assay on TK-10 renal it was 36.5%; with ACHN renal, 43.1%; in the assay with CAKI-1 renal it was 15.1%; with A498 renal, 11.7%; with CCRF-CEM leukemia, 16.5%. Moreover, the growth with MOLT-4 leukemia was 22%.

Turning to `CC(=O)c1cc(-c2ccccc2N)n(-c2ccc3c(c2)OCO3)c1C`, the growth in the assay with HCT-15 colon is 13.4%; with HT29 colon, 6.88% (active); in the assay on SNB-75 CNS it was 22.8%; in the assay on SNB-19 CNS, 18.6%; in the assay with U251 CNS it was 14.7%; with SK-MEL-5 melanoma, 2.46% (active). For the same molecule, the growth was 25.3% in the assay on UACC-62 melanoma; 35.1% with LOX IMVI melanoma; 52.4% with SK-MEL-28 melanoma; 51.6% in the assay with SK-MEL-2 melanoma; 50.9% in the assay with EKVX NSCLC; 29.1% with SN12C renal. Moreover, the growth is 40.2% in the assay with UO-31 renal; 45.6% in the assay with TK-10 renal; 21.2% in the assay on ACHN renal; 41.7% in the assay with CAKI-1 renal; -12% (active) in the assay with A498 renal; 11.8% in the assay with CCRF-CEM leukemia. Moreover, the growth with MOLT-4 leukemia is 16.1%.

Turning to `NS(=O)(=O)c1ccc(N/C=C/C(=O)c2cc3ccccc3oc2=O)cc1`, the growth is 93.5% in the assay with HCT-15 colon; 108% with HT29 colon; 76.1% with SNB-75 CNS; 103% in the assay on SNB-19 CNS; 93.7% in the assay with PC-3 prostate; 92.6% with SK-MEL-5 melanoma. The growth is 93.7% with UACC-62 melanoma; 93% in the assay on LOX IMVI melanoma; 111% with SK-MEL-28 melanoma; 109% in the assay on SK-MEL-2 melanoma; 84% with EKVX NSCLC; 96% in the assay with SN12C renal. In addition, the growth in the assay on UO-31 renal was 62.4%; in the assay with TK-10 renal, 125%; in the assay on ACHN renal it was 99.7%; with CAKI-1 renal it was 80.1%; with A498 renal it was 111%; in the assay with CCRF-CEM leukemia, 108%. In the assay on MOLT-4 leukemia, the growth was 103%.

Regarding `CCCCC(=O)Nc1ncc(Cc2ccccc2Cl)s1`, the growth with HCT-15 colon is 24.8%; with HT29 colon it was 11%; in the assay on SNB-75 CNS, 25.3%; in the assay on SNB-19 CNS, 48.7%; in the assay on PC-3 prostate, 68.8%; in the assay with SK-MEL-5 melanoma it was 37.6%. Also, the growth in the assay on UACC-62 melanoma was 32.4%; in the assay with LOX IMVI melanoma, 40.2%; in the assay on SK-MEL-28 melanoma, 57.7%; in the assay with SK-MEL-2 melanoma, 55.8%; with EKVX NSCLC it was 57.6%; with SN12C renal it was 42.4%. The growth was 44.6% with UO-31 renal; 62.8% in the assay with TK-10 renal; 61.4% in the assay with ACHN renal; 37.8% in the assay with CAKI-1 renal; 48.5% with A498 renal; 57.3% with CCRF-CEM leukemia. In addition, in the assay on MOLT-4 leukemia, the growth was 28.5%.

`CN1CCN(C(=O)c2cc(-c3ccc4ncnc(N5CCc6cc(F)c(Cl)cc65)c4c3)cnc2N)CC1`: the growth was 5.57% (active) with HCT-15 colon; 13.6% in the assay on HT29 colon; -35.3% (active) with SNB-75 CNS; 13% with SNB-19 CNS; 1.89% (active) with PC-3 prostate; -97.1% (active) with SK-MEL-5 melanoma. For the same molecule, the growth was -52.1% (active) in the assay on UACC-62 melanoma; -41.4% (active) in the assay with LOX IMVI melanoma; -0.0571% (active) in the assay on SK-MEL-28 melanoma; -48% (active) with SK-MEL-2 melanoma; -10.2% (active) with EKVX NSCLC; 9.07% (active) in the assay on SN12C renal. The growth in the assay on UO-31 renal is 3.95% (active); in the assay with TK-10 renal it was -14.2% (active); in the assay with ACHN renal, 5.3% (active); in the assay on CAKI-1 renal, -33.3% (active); in the assay on A498 renal, -69.2% (active); with CCRF-CEM leukemia, 7.93% (active). Further, the growth with MOLT-4 leukemia was 1.54% (active).

`CCOC(=O)Nc1nc2ccc(SCC(C)C)cc2s1`: the growth in the assay on HCT-15 colon was 25.5%; with HT29 colon, 9.7% (active); with SNB-75 CNS, 74.3%; in the assay on SNB-19 CNS, 49.9%; with U251 CNS, 34.3%; in the assay on SK-MEL-5 melanoma, 34.1%. Also, the growth is 17.3% in the assay with UACC-62 melanoma; 36.3% with LOX IMVI melanoma; 62.3% in the assay on SK-MEL-28 melanoma; 33.1% in the assay with SK-MEL-2 melanoma; 48.7% in the assay on EKVX NSCLC; 44.4% in the assay with SN12C renal. Moreover, the growth is 37.6% with UO-31 renal; 33% in the assay on TK-10 renal; 45.6% in the assay with ACHN renal; 96.6% in the assay with CAKI-1 renal; 21.5% with A498 renal; 21.5% with CCRF-CEM leukemia. In addition, in the assay on MOLT-4 leukemia, the growth is 31.8%.
